Source: PubChem BioAssay (NCI)
The panel holds about 79,000 compounds, 15% with a hit somewhere; the sample as a whole holds those more often. No stated cut-off is given here; in the data, active means growth inhibition above about 70%; inactive means the rest.

Columns and labels:
[1] = NCI Yeast Anticancer Drug Screen. Data for the rad50 strain (AID 155);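 further: 0% = growth of vehicle-only cultures of the same strain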; settings: S. cerevisiae rad50 strain growth inhibition; at 50.0 µM; stronger effect = higher value
Summary of the method: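 Compounds were tested on a yeast strain with an engineered DNA damage repair alteration; the reported value is growth inhibition normalised to vehicle treatment.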

[2] = NCI Yeast Anticancer Drug Screen. Data for the mec2-1 strain (AID 157); settings: S. cerevisiae mec2-1 strain, at 50.0 µM, stronger effect = higher value
Summary of the method: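 Using mec2-1 yeast: add compound, measure growth, express inhibition versus vehicle-treated cultures.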

[3] = NCI Yeast Anticancer Drug Screen. Data for the sgs1 mgt1 strain (AID 161);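 further: 0% = growth of cultures given vehicle only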; settings: S. cerevisiae sgs1 mgt1 strain, at 50.0 µM, stronger effect = higher value
Summary of the method: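 Compounds are added to genetically altered yeast, and growth is compared with cultures given vehicle alone to give percent inhibition.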

[4] = NCI Yeast Anticancer Drug Screen. Data for the cln2 rad14 strain (AID 165);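 further: 0% = growth equal to vehicle treated cultures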; settings: S. cerevisiae cln2 rad14 strain, at 50.0 µM, stronger effect = higher value
Summary of the method: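 Yeast strain cln2 rad14, bearing defects in cell cycle control and DNA repair, serves as the test system; values reflect growth inhibition compared with vehicle.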

[5] = NCI Yeast Anticancer Drug Screen. Data for the bub3 strain (AID 167); settings: S. cerevisiae bub3 mutant strain, at 50.0 µM, stronger effect = higher value
Summary of the method: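 Growth of a checkpoint-deficient yeast mutant is measured after compound exposure. Values represent inhibition relative to vehicle.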

[6] = NCI Yeast Anticancer Drug Screen. Data for the mlh1 rad18 strain (AID 175); settings: S. cerevisiae mlh1 rad18 strain growth inhibition; at 50.0 µM; stronger effect = higher value
Summary of the method: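 Steps: expose repair-defective yeast to compound; measure growth; express inhibition against vehicle-treated controls.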

Measured: growth inhibition

Brc1cc(Br)cc(-c2nnc(-c3cccc4ccccc34)o2)c1
inactive: [1] -14.1% | [2] -16.4% | [3] 0.25% | [4] 24.1% | [5] 10.2% | [6] -4.65%

COc1cc(C2=N/C(=C\c3cccc([N+](=O)[O-])c3)C(=O)O2)cc(OC)c1OC
inactive: [1] -0.45% | [2] -7.25% | [3] 11.6% | [4] -8.05% | [5] -0.2% | [6] -22.5%

O=C(CNc1ccccn1)Nn1cnc2ccc(S(=O)(=O)Nc3ccccn3)cc2c1=O
inactive: [1] 32.2% | [2] 28% | [3] 39.4% | [4] -1.1% | [5] 25.6% | [6] 22.6%

NC(=O)c1nnc2cc(F)c(F)cc2c1N
inactive: [1] -15.8% | [2] -20.8% | [3] -9.65% | [4] 3.8% | [5] 9.5% | [6] -16.6%

CN=C(NC#N)NCCSCc1nc[nH]c1C
inactive: [1] 20.3% | [2] 16.8% | [3] -17.5% | [4] -5.2% | [5] -16.6% | [6] -29.2%

COC(=O)c1ccccc1NC(=O)c1cccc(Cl)c1
inactive: [1] 20.9% | [2] 6.85% | [3] 20.6% | [4] 16% | [5] 30.4% | [6] 23.7%

C=CC1OCC2(CO1)COC(C=C)OC2 (stereo not given)
inactive: [1] 12.4% | [2] -11.7% | [3] 2.4% | [4] -7.55% | [5] -12.4% | [6] 2.75%

CC1=NN(C(=O)Nc2ccccc2)C(=O)C2CCC(=O)N12 (stereo not given)
inactive: [1] -6.3% | [2] -4.55% | [3] -3.55% | [4] 3.85% | [5] -1% | [6] -8.1%

COc1ccc(C(O)C(C)(C(=O)O)c2ccccc2)cc1 (stereo not given)
inactive: [1] 2.95% | [2] 2.25% | [3] 4.6% | [4] -6.35% | [5] -5.05% | [6] 8.55%

N#CCCC1(c2ccccc2)CCC/C(=C/c2ccccc2)C1=O (stereo not given)
inactive: [1] 11.8% | [2] 14.1% | [3] 1.7% | [4] 7.1% | [5] 17.4% | [6] 3%

Cc1nn(C(=O)c2ccccc2O)c2c1C(c1ccccc1)SC(N)=N2 (stereo not given)
inactive: [1] 16.6% | [2] 17.6% | [3] 25.2% | [4] -5.25% | [5] 30.9% | [6] 9.3%

O=[N+]([O-])C(C=C(n1nnc2ccccc21)n1nnc2ccccc21)=C(n1nnc2ccccc21)n1nnc2ccccc21
inactive: [1] -20.1% | [2] -2.75% | [3] 16.7% | [4] 4.2% | [5] -6.45% | [6] 5.35%

CN(C)CC(/C(Cc1ccccc1)=N\NC(=S)NN)c1ccccc1 (stereo not given)
inactive: [1] 23.1% | [2] 9.55% | [3] 38.2% | [4] 21.4% | [5] -3.25% | [6] 13.7%

Cc1ccsc1/C=N/Nc1cc(C)c2ccccc2n1
inactive: [1] 41.4% | [2] -6.25% | [3] 40% | [4] 35.8% | [5] 26.6% | [6] 16.2%

Cc1ccc(NC(=O)/C(CC(=O)c2c[n+](=O)c3ccccc3n2O)=N\NC(=O)C[n+]2ccccc2)cc1
inactive: [1] 14.1% | [2] -1.25% | [3] -1.75% | [4] 24.8% | [5] 20.3% | [6] -0.85%

Cc1ccc2nccnc2c1
inactive: [1] -2.45% | [2] 3.9% | [3] -12.2% | [4] 5.1% | [5] 10.9% | [6] -1.85%

COc1ccc2c(c1)c1c3c(ccc4ncn2c43)N(CCN(C)C)CCN=1
inactive: [1] -27.1% | [2] -26.1% | [3] -9.25% | [4] -6.3% | [5] 1.4% | [6] -37.6%

Cc1cn2cc(-c3cccs3)nc2s1
inactive: [1] 15.2% | [2] -1% | [3] 19.4% | [4] 18.6% | [5] -7.8% | [6] 15.1%

Cc1cc(C)nc(NS(=O)(=O)c2ccc(Nc3c4ccccc4nc4c(C(=O)Nc5ccc(S(=O)(=O)Nc6cc(C)on6)cc5)cccc34)cc2)n1
inactive: [1] 28.8% | [2] 17.6% | [3] 32.2% | [4] 31.7% | [5] 11.4% | [6] 38.9%

CCC(C)Nc1ccc(NS(=O)(=O)CCl)cc1 (stereo not given)
inactive: [1] 54% | [2] 6.3% | [3] 13.3% | [4] 4.25% | [5] 6.6% | [6] 8.9%
